# Screens from PubChem.
# Luciferase inh: inhibitors of firefly (Photinus pyralis) luciferase; purified P. pyralis luciferase, luminescence, biochemical; AID 1347043; 76,000 tested, 2.5% active; Potency, µM (highest dose often 115 µM), actives largely listed as inhibitors; further: nearly all actives have a fitted effect of over 65% in size
#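 Purified 10nM P. pyralis luciferase with 10uM D-luciferin and 10uM ATP in 50mM Tris acetate pH 7.5, 10mM Mg acetate, 0.01% Tween-20, 0.05% BSA. qHTS titration; luminescence read by CCD imager.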
# HEK293 tox: cytotoxic compounds in HEK 293 cells; 94,000 tested, 6.6% active; HEK 293 viability, ATP luminescence (CellTiter-Glo), 48-72 h; AID 1345083; Potency, µM (titrated, usually from 115 µM), actives largely listed as inhibitors; further: nearly all actives have a fitted effect of over 60% in size
#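 CellTiter-Glo luminescence (cellular ATP) was read after 48 or 72 hr of compound exposure at 37 degree Celsius. Cells were HEK 293 plated at 250 cells/well.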
# NIH3T3 tox: cytotoxic compounds in NIH 3T3 cells; NIH 3T3 viability, CellTiter-Glo ATP luminescence, 48-72 h; Potency, µM (highest dose often 96.7 µM), actives largely listed as inhibitors; 94,000 tested, 4.3% active; AID 1345082; further: nearly all actives have a fitted effect of over 55% in size
#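 Luminescent ATP readout (CellTiter-Glo, 10 min RT) after 48 or 72 hr compound exposure of NIH 3T3 cells seeded at 400 cells/well in 1536-well format; quantitative HTS.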
# NPR1 antag: human Npr1 receptor antagonism; P16066; HEK293 hNpr1 GloSensor cGMP, ANP-stimulated luminescence; Potency, µM (titrated, usually from 46.3 µM), actives largely listed as inhibitors; 76,000 tested, 1.6% active; calls by dose curve; further: nearly all actives have a fitted effect of over 60% in size
#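 Compound pre-incubated 30 min at room temperature on GloSensor-loaded HEK293 cells stably carrying hNpr1 and the pGS-40F cGMP biosensor. Stimulation uses hNppA at 0.1 nM final; luminescence is taken at baseline and 20 min post-agonist.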
# GPT2 inh: inhibitors of human GPT2 alanine aminotransferase; Q8TD30; Recombinant GPT2, coupled pyruvate oxidase/HRP Amplex Red fluorescence; Potency, µM (series often up to 57.7 µM), hits mostly inhibitors; 100,000 tested, 0.25% active; AID 1671188; further: nearly all actives have a fitted effect of over 60% in size
#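 GPT2 10ng/uL, a-KG 250uM, L-Ala 2mM, HEPES pH7.5 + 0.0001% Tween; 30 min RT. Then Amplex mix (PO/HRP/ThPP), 30 min RT dark, fluorescence. AOA 50uM used as positive control.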
# NPR1 antag cnf: hNpr1 antagonism, confirmation assay | shares compounds with NPR1 antag | HEK293 hNpr1 cGMP GloSensor luminescence, ANP-stimulated | Potency, µM (series often up to 57.6 µM), hits mostly inhibitors | 1,400 tested, 76% active; calls by dose curve; further: nearly all actives have a fitted effect of over 70% in size
# NPR2 antag: selectivity test of Npr1 antagonists against human Npr2; 1,400 tested, 67% active; shares compounds with NPR1 antag; Potency, µM (highest dose often 57.6 µM), hits mostly inhibitors; HEK293 hNpr2 GloSensor cGMP luminescence, CNP-stimulated; calls by dose curve; further: nearly all actives have a fitted effect of over 70% in size
# Target sequence (P20594 whole entry, looked up): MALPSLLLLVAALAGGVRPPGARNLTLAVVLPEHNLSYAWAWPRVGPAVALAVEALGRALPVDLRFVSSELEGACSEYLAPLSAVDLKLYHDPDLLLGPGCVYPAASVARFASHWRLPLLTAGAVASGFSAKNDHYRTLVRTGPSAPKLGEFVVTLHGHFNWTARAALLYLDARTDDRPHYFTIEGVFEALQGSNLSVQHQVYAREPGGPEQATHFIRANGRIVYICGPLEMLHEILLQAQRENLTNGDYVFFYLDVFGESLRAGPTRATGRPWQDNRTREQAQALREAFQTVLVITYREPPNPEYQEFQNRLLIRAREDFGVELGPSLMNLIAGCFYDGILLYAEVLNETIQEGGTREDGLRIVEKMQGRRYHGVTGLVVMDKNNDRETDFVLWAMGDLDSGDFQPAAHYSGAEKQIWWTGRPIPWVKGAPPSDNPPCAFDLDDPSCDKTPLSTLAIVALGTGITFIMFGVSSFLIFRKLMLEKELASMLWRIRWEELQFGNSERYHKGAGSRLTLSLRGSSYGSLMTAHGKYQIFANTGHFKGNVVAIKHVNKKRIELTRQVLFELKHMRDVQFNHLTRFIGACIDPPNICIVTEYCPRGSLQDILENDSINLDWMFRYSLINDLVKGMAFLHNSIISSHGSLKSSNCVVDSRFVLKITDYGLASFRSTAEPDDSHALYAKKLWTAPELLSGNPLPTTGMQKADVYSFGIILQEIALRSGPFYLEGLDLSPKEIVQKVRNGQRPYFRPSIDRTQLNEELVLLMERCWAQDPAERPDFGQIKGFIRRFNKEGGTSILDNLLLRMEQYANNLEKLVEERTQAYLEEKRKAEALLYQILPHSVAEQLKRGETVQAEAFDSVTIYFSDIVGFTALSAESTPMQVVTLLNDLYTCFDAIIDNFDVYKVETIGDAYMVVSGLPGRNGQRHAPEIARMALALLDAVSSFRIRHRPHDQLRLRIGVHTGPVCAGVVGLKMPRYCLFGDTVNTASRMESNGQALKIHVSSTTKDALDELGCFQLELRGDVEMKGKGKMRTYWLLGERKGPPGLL
# FLuc counter: FLuc enzyme inhibition, Npr1 counter-screen; shares compounds with NPR1 antag; 1,400 tested, 0.7% active; Potency, µM (series often up to 57.6 µM), actives largely listed as inhibitors; purified FLuc enzyme, luminescence, Km substrate
# GloSensor ctrl: control cell line activity, Npr1 antagonist counter-screen | shares compounds with NPR1 antag | HEK293 GloSensor cGMP, SNP-stimulated, luminescence | Potency, µM (series often up to 57.6 µM), usual class: inhibitors | 1,400 tested, 69% active | AID 1347051; calls by dose curve; further: nearly all actives have a fitted effect of over 70% in size
# A number is an active result; . = inactive; ? = inconclusive; / = not tested or not shown; [ ] = dose if it differs, or a comment. This is a sample that favours compounds with a hit; in the whole collection about 10% have one here. Unless noted, the call rests on the fitted dose curve; in most records, active means well fitted curve in the direction sought with a large enough effect; inconclusive means small, poorly fitted or top-dose-only effect, or another doubt; inactive means no such curve, though single readings can be large; an effect the other way counts as inactive or inconclusive.
SMILES,Luciferase inh,HEK293 tox,NIH3T3 tox,NPR1 antag,GPT2 inh,NPR1 antag cnf,NPR2 antag,FLuc counter,GloSensor ctrl
COc1ccccc1CN1CCc2nc(C(=O)Nc3ccc(Cl)cc3)oc2CC1,.,28µM,50µM,13µM,.,14µM,18µM,.,13µM
O=C(Nc1ccc(Cl)cc1)c1nc2c(o1)CCN(Cc1cccc(F)c1F)CC2,.,32µM,?,3.5µM,.,6.3µM,9.9µM,.,7µM
Cc1ccc(-c2ccc(O)cn2)c2cccnc12,.,?,.,?,?,?,?,.,?
Cc1ccsc1CN1C[C@@H]2C(C(=O)N3CCOCC3)=NO[C@@H]2C1,.,.,?,.,.,/,/,/,/
COc1ccccc1NC(=O)Nc1ccnn1C1CCN(C(=O)CN)CC1,.,.,.,.,.,/,/,/,/
C=CCOC(=O)C1=C(C)N=C2SC=C(CC(=O)N3CCCC3)N2C1c1cc(OC)cc(OC)c1 (centres undefined),.,?,.,10µM,.,17.2µM,15.3µM,.,.
COc1ccc(-n2nc(C)c([C@@H]3C=C[C@@H](NS(=O)(=O)c4cccs4)C3)c2C)cc1,.,?,?,?,.,?,?,.,35.3µM
COc1ccccc1CC(=O)N1CCC(Cc2nc(-c3ccc(F)cc3)no2)CC1,.,?,?,1.3µM,.,2.4µM,2.4µM,.,1.9µM
COc1ccc2[nH]c(C[C@@H]3C[C@@H](C(C)C)[C@H](CN)C=C3C)nc2n1,.,?,?,?,.,/,/,/,/
Cn1cc(-c2cnc3[nH]cc(CC(=O)Nc4ccccc4Cl)c3c2)cn1,.,.,?,.,.,/,/,/,/
COc1ccc(NC(=O)O[C@@H]2C=C[C@H](c3c(C)nn(-c4ccc(C)c(Cl)c4)c3C)C2)cc1,.,?,?,.,.,/,/,/,/
Cc1nn2c(c1-c1ccccc1C(C)C)N(CCC(C)C)CCC2,.,11.2µM,8.91µM,2.51µM,.,1.57µM,2.5µM,.,1.77µM
COc1ccc(-n2nc(C)c([C@H]3C=C[C@@H](OC(=O)N[C@H](C)c4ccccc4)C3)c2C)cc1,.,14.1µM,?,11.2µM,.,9.94µM,12.5µM,.,8.86µM
Cc1cc(C)cc(C(=O)N2CCC(Cc3nc(-c4ccccc4)no3)CC2)c1,.,?,?,?,.,/,/,/,/
COc1ccc(-c2noc(-c3cccn3CC(=O)Nc3cccc(Cl)c3)n2)cc1F,.,.,.,.,.,/,/,/,/
COc1ccc(F)cc1-c1cccc(C(=O)NCCNC(C)=O)c1,/,.,?,/,.,/,/,/,/
CC(=O)c1c(C)nn(CC(=O)N2CCn3nc(Cc4ccccc4)cc3C2)c1C,.,?,.,11.2µM,.[11.5 µM],21.7µM,19.3µM,.,13.7µM
CN(C)C(=O)NC1CCN(C(=O)c2ccc(-c3cccs3)cc2)CC1,/,?,?,/,.,/,/,/,/
CC(C)c1noc(CC2CCN(C(=O)c3ccccc3Cl)CC2)n1,.,?,?,.,.,/,/,/,/
Cc1nn(-c2ccc(C(F)(F)F)cc2)c(C)c1[C@@H]1C=C[C@@H](NS(=O)(=O)c2cccs2)C1,.,?,?,.,.,/,/,/,/
CC(C)CCN1CCCC12Cc1ccccc1CNC2=O (centres undefined),/,.,.,/,.,/,/,/,/
CCn1nccc1C(=O)NC1CCN(c2cc(-c3ccccc3)[nH]n2)CC1,.,?,.,.,.,/,/,/,/
O=C(NC1CCCc2c1[nH]c1ccc(Cl)cc21)c1ccncc1 (centres undefined),.,22µM,?,?,.,?,.,.,.
CCOC(=O)c1cccc(NC(=O)N2CC[C@@H](CC(=O)N(C)CCC#N)[C@@H](CC)C2)c1,.,?,.,.,?,/,/,/,/
CN(C)c1cccc(-c2cnc(NC(=O)C3(c4ccccc4)CC3)c3c2CCO3)c1,.,?,?,.,.,/,/,/,/
SMILES,Luciferase inh,HEK293 tox,NIH3T3 tox,NPR1 antag,GPT2 inh,NPR1 antag cnf,NPR2 antag,FLuc counter,GloSensor ctrl
CN1C(=O)CC(C(=O)O)C12CCN(C(=O)Nc1ccccc1)CC2 (centres undefined),.,.,.,.,.[11.5 µM],/,/,/,/
COc1nc2nc(CCc3ccccc3)n(C)c2cc1-c1ccnn1C,.,?,?,.,.,/,/,/,/
COc1ccc(S(=O)(=O)NC[C@H]2Cn3c(-c4ccc(Cl)cc4)cnc3CO2)cc1,.,89.1µM,79.4µM,?,.,?,?,.,.
COc1ccc(N2CC3(COCC2=O)CN(c2ccc(C(F)(F)F)cn2)C3)cc1,.,?,.,.,.,/,/,/,/
CC(C)OC(=O)N1CCC(Oc2ncnc3c2cnn3-c2ccc(S(C)(=O)=O)cc2F)CC1,/,/,/,/,.,/,/,/,/
CCCC(=O)N1CC2(CCCN2C2COC2)Cc2ccccc21 (centres undefined),/,.,.,/,.,/,/,/,/
Cc1nc(C2(C)CCN(S(=O)(=O)c3c(C)c(C)cc(C)c3C)CC2)no1,.,?,?,.,.,/,/,/,/
CC(C)c1ccc(CC(=O)N2CCCc3ncc(C(=O)Nc4ccccc4)cc32)cc1,.,28.2µM,28.2µM,3.55µM,.,5.59µM,6.27µM,.,4.98µM
C=CCNC(=O)c1ccn2cncc2c1,.,.,.,.,.,/,/,/,/
CC1(COCC2CC2)COc2ccc(C(=O)Nc3cccnc3)cc2N1 (centres undefined),?,?,.,?,?,.,.,.,.
COc1ccc(C2Cn3cnc(C(=O)N4CCC(C(=O)NCC5CCCO5)CC4)c3CO2)cc1 (centres undefined),.,.,.,.,.,/,/,/,/
